The values below come from PubChem BioAssay (NCI).

The panel holds about 83,000 compounds, 20% with a hit somewhere; the sample as a whole holds those more often.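 Percent growth is the endpoint: 0 to 100 indicates growth inhibition (40 means 60% inhibition), 0 means no net growth, and negative values indicate cell death.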 The source made the active and inactive calls. The calls were made as follows: active = growth percent below 10; inactive = the rest.

In one assay the test system is HT29 colon. Description: NCI-60 one-dose screen, 48 h (100 = growth as untreated, 0 = no growth, -100 = all killed). The conditions noted are these: 10 µM unless noted.
Turning to `Cc1csc(NC(c2ccccc2)c2c(C)nc3ccccn23)n1` (centres undefined), the growth is 98% (inactive).
The same measure, in the same setting: the result for `Cc1ccc(/C=C2\CN(C(=O)CCN3CCC(=NO)CC3)C/C(=C\c3ccc(C)cc3)C2=O)cc1` reads -42.8% (active); that for `c1ccc(-c2nc(N3CCNCC3)c3nc(-c4ccccc4)oc3n2)cc1`, -86.6% (active); that for `CCN(CC)c1ccc(CNc2ccnc3ccccc23)cc1`, 24.8% (inactive).
The same measure, in the same setting: the result for `CN(CCCCN(C[C@H]1Cc2ncccc2CN1)[C@H]1CCCc2cccnc21)C1CCC(F)(F)CC1` reads 82.3% (inactive); that for `ClC(Cl)c1nc(-c2ccccc2)nc2cc(-c3ccccc3)nn12`, 2.11% (active).
For `CC(=O)OC[C@]12CC[C@H]3[C@@H](C[C@H]4O[C@]45CC=CC(=O)[C@]35C)[C@]1(O)CC[C@@]2(O)[C@@](C)(O)C1CC(C)=C(C)C(=O)O1` (some centres undefined), the growth is -21.2% (active).
Consider `O=C(Nc1cccc(-n2cc(-c3ccncc3)c(-c3ccc(Cl)c(O)c3)n2)c1)Nc1cc(C(F)(F)F)cc(C(F)(F)F)c1`, for which the growth is -56% (active).
Same read-out and setting: the result for `CCN1C(=O)N(CC)C2C1NN=c1s/c(=C\c3cccnc3)c(=O)n12` (centres undefined) reads 8.17% (active).
Still for that read-out and setting: the result for `CCN(CC)CCCC(C)Nc1c2ccc(Cl)cc2nc2cc(OC)c(OC)cc12` (centres undefined) reads -23.8% (active); that for `CCOC(=O)/C(C#N)=C1/C(=O)Nc2ccccc21`, 112% (inactive).
Still for that read-out and setting: the result for `O=C1NN(C(=O)c2ccc(Cl)cc2)C(c2ccccc2)=N/C1=C\c1ccc(F)cc1` reads 97.4% (inactive).
Take `N[C@H]1CN(C(=O)c2cc3cc(Br)c(F)c(F)c3[nH]2)C[C@@H]1O`: the growth is 103% (inactive).
For the compound `O=C1/C(=C/c2ccc(Cl)cc2)CN(Cc2cn(CCNc3ccnc4cc(Cl)ccc34)nn2)C/C1=C\c1ccc(Cl)cc1`, the growth is -100% (active).

For another assay, the system named is SNB-75 CNS. The assay is described as above. The conditions noted are these: 10 µM.
`O=c1cc(Cc2ccc([N+](=O)[O-])cc2)[nH]c(=O)[nH]1`: the growth is 94.4% (inactive).
With `O=C1Nc2ccc3c(c2/C1=C\c1cc2c(cc1Br)OCO2)OCO3`, the growth is -37.7% (active).
The same measure, in the same setting: the result for `O=[N+]([O-])c1ccc(OCCCOc2ccccc2)cc1` reads 97.2% (inactive); that for `N#C/C(=C1C=C/C(=N/O)C(Cl)=C/1)c1ccc(Cl)cc1`, 89% (inactive).
Take `CCCCC(CC)OC(=O)C(Br)CC` (centres undefined): the growth was 90.1% (inactive).
Regarding `C=C[C@@H]1C[C@@H]2Cc3c(C)cc(C)cc3N1O2`, the growth is 95.4% (inactive).
The same measure, in the same setting: the result for `C=C[C@@H]1C[C@@H]2Cc3ccccc3N1O2` reads 102% (inactive); that for `CO[C@H]1NC(=O)N(S(=O)(=O)c2ccc(Cl)cc2)[C@@H]1OC`, 93.6% (inactive).
On the same count and under the same terms, the result for `COC(=O)c1cc2cc(-c3ccc(OC)cc3)cnc2[nH]1` reads 62.5% (inactive); that for `C[n+]1c(/C=C/c2c(O)ccc3ccccc23)ccc2ccccc21`, 49.9% (inactive).
Still for that read-out and setting: the result for `COc1ccc(-c2cn(-c3cccc(C(=O)/C=C/c4cc(OC)c(OC)c(OC)c4)c3)c(=O)[nH]2)cc1OC` reads 58.2% (inactive); that for `C=C[C@@H]1C[C@H](O)Cc2c(C)cc(C)cc2N1`, 93.6% (inactive).
Consider `O=C(O)Cc1cccc(=O)c(O)c1C(=O)O`, for which the growth is 107% (inactive).
Still for that read-out and setting: the result for `COc1cc(/C=C/C(=O)c2ccc(Nc3ncnc4cc(OC)c(OC)cc34)cc2)cc(OC)c1` reads 96.1% (inactive); that for `COc1cc(/C=C/C(=O)c2cccc(-n3cc(-c4cc(OC)c(OC)c(OC)c4)[nH]c3=O)c2)cc(OC)c1OC`, 44.6% (inactive).
In the case of `COC1=C(OC)C(=O)C(CCCCCCCCCC[P+](c2ccccc2)(c2ccccc2)c2ccccc2)=C(C)C1=O`, the growth was -44.5% (active).
On the same count and under the same terms, for `C=C[C@@H]1C[C@H](O)Cc2ccccc2N1` the value was 102% (inactive); for `O=S(=O)(CC(O)(c1ccccc1)c1ccccc1)CC(O)(c1ccccc1)c1ccccc1`, 58.4% (inactive); for `CCCCCCCCCCCC(=O)NCCC[N+](C)(C)CC(=O)[O-]`, 93.4% (inactive).
The same measure, in the same setting: for `Cn1c(=O)c2[nH]c(C3CC=CCC3)nc2n(C)c1=O` (centres undefined) the value was 93.9% (inactive).
For `O=[N+]([O-])c1cc(S(=O)(=O)Oc2ccccc2)ccc1Cl`, the growth is 52.2% (inactive).
For `C=C(C)[C@@H]1C[C@H](O)Cc2cc(F)ccc2N1`, the growth is 87.5% (inactive).
As to `COc1ccc2c(c1)[nH]c(=O)c1c3cccc(F)c3cn21`, the growth was 76.2% (inactive).
In the case of `CN(C)c1nc2c(N)ncnc2n1C1OC(CO)C(O)C1O` (centres undefined), the growth is 111% (inactive).
As to `NC(=S)N/N=C1\CCCC(C(F)(F)F)C1` (centres undefined), the growth was 87.3% (inactive).

Another assay concerns SNB-19 CNS. The assay is described as above. The conditions noted are these: 10 µM unless noted.
As for `O=c1cc(Cc2ccc([N+](=O)[O-])cc2)[nH]c(=O)[nH]1`, the growth is 97% (inactive).
Still for that read-out and setting: for `O=C1Nc2ccc3c(c2/C1=C\c1cc2c(cc1Br)OCO2)OCO3` the value was 42% (inactive).
Consider `O=[N+]([O-])c1ccc(OCCCOc2ccccc2)cc1`, for which the growth was 105% (inactive).
On the same count and under the same terms, for `N#C/C(=C1C=C/C(=N/O)C(Cl)=C/1)c1ccc(Cl)cc1` the value was 93.6% (inactive); for `CCCCC(CC)OC(=O)C(Br)CC` (centres undefined), 110% (inactive).
Consider `C=C[C@@H]1C[C@@H]2Cc3c(C)cc(C)cc3N1O2`, for which the growth is 113% (inactive).
On to `C=C[C@@H]1C[C@@H]2Cc3ccccc3N1O2`, for which the growth was 109% (inactive).
Same read-out and setting: for `CO[C@H]1NC(=O)N(S(=O)(=O)c2ccc(Cl)cc2)[C@@H]1OC` the value was 103% (inactive); for `COC(=O)c1cc2cc(-c3ccc(OC)cc3)cnc2[nH]1`, 42.4% (inactive).
Still for that read-out and setting: the result for `C[n+]1c(/C=C/c2c(O)ccc3ccccc23)ccc2ccccc21` reads 41.7% (inactive); that for `COc1ccc(-c2cn(-c3cccc(C(=O)/C=C/c4cc(OC)c(OC)c(OC)c4)c3)c(=O)[nH]2)cc1OC`, 108% (inactive).
As for `C=C[C@@H]1C[C@H](O)Cc2c(C)cc(C)cc2N1`, the growth was 109% (inactive).
Same read-out and setting: the result for `O=C(O)Cc1cccc(=O)c(O)c1C(=O)O` reads 105% (inactive); that for `COc1cc(/C=C/C(=O)c2ccc(Nc3ncnc4cc(OC)c(OC)cc34)cc2)cc(OC)c1`, 94.9% (inactive); that for `COc1cc(/C=C/C(=O)c2cccc(-n3cc(-c4cc(OC)c(OC)c(OC)c4)[nH]c3=O)c2)cc(OC)c1OC`, 56.6% (inactive).
Same read-out and setting: the result for `COC1=C(OC)C(=O)C(CCCCCCCCCC[P+](c2ccccc2)(c2ccccc2)c2ccccc2)=C(C)C1=O` reads -53.1% (active).
Still for that read-out and setting: for `C=C[C@@H]1C[C@H](O)Cc2ccccc2N1` the value was 108% (inactive).
`O=S(=O)(CC(O)(c1ccccc1)c1ccccc1)CC(O)(c1ccccc1)c1ccccc1`: the growth was 83.2% (inactive).
On the same count and under the same terms, the result for `CCCCCCCCCCCC(=O)NCCC[N+](C)(C)CC(=O)[O-]` reads 88.3% (inactive).
On the same count and under the same terms, for `Cn1c(=O)c2[nH]c(C3CC=CCC3)nc2n(C)c1=O` (centres undefined) the value was 100% (inactive); for `O=[N+]([O-])c1cc(S(=O)(=O)Oc2ccccc2)ccc1Cl`, 30.6% (inactive).
The same measure, in the same setting: the result for `C=C(C)[C@@H]1C[C@H](O)Cc2cc(F)ccc2N1` reads 104% (inactive).
Take `COc1ccc2c(c1)[nH]c(=O)c1c3cccc(F)c3cn21`: the growth was 39.1% (inactive).
The same measure, in the same setting: the result for `CN(C)c1nc2c(N)ncnc2n1C1OC(CO)C(O)C1O` (centres undefined) reads 107% (inactive); that for `NC(=S)N/N=C1\CCCC(C(F)(F)F)C1` (centres undefined), 100% (inactive).
